In the library only some 13% were active in any assay of this set; here they are far more common.
HCV inh: blocks hepatitis C virus; 3.4% of 340,000 active; Potency, µM (doses to about 41.8 µM), inactives show at the top dose activity change, negative = inhibition, usual class: inhibitors; Huh7.5.1 HCVcc-Cre infection, luciferase reporter, 44 h; active means well fitted inhibition curve with a large enough effect; inconclusive means small, poorly fitted or top-dose-only effect, or another doubt; inactive means no such curve, though single readings can be large or run the other way; further: potency means the concentration at half of the fitted maximal effect; on the % scale 0 is the no-effect control and ±100 the full control effect
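Compounds are dispensed onto cells plated 4 h earlier at 1,000 per well, with HCVcc-Cre virus (about 0.5 moi) added next. Following 44 h of culture, luminescent signal is measured for 15 sec after 15 min with substrate at room temperature.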
MARV entry inh: Marburg virus entry inhibition | Marburg virus pseudotyped entry inhibition, cell reporter | AID 540276 | 1.8% of 300,000 active | Potency, µM (doses to about 37.8 µM), for the others: at the top dose activity change, negative = inhibition, hits mostly inhibitors; calls by dose curve; tested in HEK293 cells; further: potency means the concentration at half of the fitted maximal effect; on the % scale 0 is the no-effect control and ±100 the full control effect
Lassa entry inh: blocks Lassa virus binding to or entry into cells; Lassa virus pseudotype entry inhibition, cell reporter; Potency, µM (top dose mostly 37.9 µM), for the others: top-dose activity change, negative = inhibition, usual class: inhibitors; 1.2% of 300,000 active; calls by dose curve; tested in HEK293 cells; further: potency means the concentration at half of the fitted maximal effect; on the % scale 0 is the no-effect control and ±100 the full control effect; nearly all actives have a fitted effect of over 50% in size
Cycloheximide cs: affects cycloheximide protein synthesis inhibition readout, counter-screen; cell reporter, cycloheximide protein synthesis inhibition counterscreen; max response, %; 12% of 300,000 active; AID 2314; in the data active means max response mostly above about 13%, no sharp cut-off; inactive means mostly below about 14%; further: read at 38.3 µM for the half of the compounds with a filed dose; 0% is about no effect
FMDV antiviral: foot and mouth disease virus antiviral activity | AID 1159524 | FMDV antiviral cell-based qHTS | Potency, µM (titrated, usually from 57.9 µM), inactives show at the highest dose activity change, negative = inhibition, most hits filed as inhibitors | 1.2% of 410,000 active; calls by dose curve; tested in HEK293T cells; further: read-out not given here; potency means the concentration at half of the fitted maximal effect; on the % scale 0 is the no-effect control and ±100 the full control effect; nearly all actives have a fitted effect of over 45% in size
Shiga inhibitor: Shiga toxin inhibition. Vero cells, Shiga toxin protein synthesis inhibition reporter. inhibition, % at 38.7 µM. 9.2% of 290,000 active. AID 2315; in the data active means inhibition mostly above about 28%, no sharp cut-off; inactive means mostly below about 43%; further: 0% is about no effect
* marks the source's active call; other numbers are inactive results; ? = inconclusive; . = no result shown; + = active, no number; [ ] = another dose, or the depositor's remark.

SMILES	HCV inh	MARV entry inh	Lassa entry inh	Cycloheximide cs	FMDV antiviral	Shiga inhibitor
Cc1cc(NC(=O)CSc2nc3cc(C(=O)NCCCOC(C)C)ccc3c(=O)n2Cc2ccco2)no1	7.1µM*	?	?	3	-15%	37
COc1cccc2c1cc1c(=O)n(CC(=O)N3CCN(c4ccc(F)cc4)CC3)nc(C)n12	.	10%[46.1 µM]	.	.	-13%	.
O=c1[nH]c(-[n+]2ccc3ccccc3c2)c(/C=N/N=C(\[O-])c2ccccc2)s1	16%	.	.	17*	0%	40
N/C(=N\OC(=O)COc1ccc(Cl)cc1Cl)c1ccncc1	?	.	.	43*	16%	85*
CCc1cccc(-n2c(C)nc3c(cnn3-c3ccc(C)c(C)c3)c2=O)c1	.	?	-14%[46.1 µM]	.	-6%	.
C=CCNC(=S)N1CCN(c2cccc(C(F)(F)F)c2)CC1	-4%	?	-30%	46*	0%	-19
CNc1cncc(-c2ccc(OC)cc2OC)n1	.	.	.	.	6%	.
O=C(NCCCN1CCOCC1)C(Cl)(Cl)Cl	11%	0%	16%	-5	-22%	-8
CC(=O)CCC(=O)N1CCCC(CNC(=O)c2ccc(-c3ccccc3)cc2)C1 (stereo not given)	1%	.	.	21*	40%	42*
Cc1c(/C(O)=C2/C(=O)C(=O)N(CCN3CCOCC3)C2c2cccs2)cnn1-c1ccccc1 (stereo not given)	10%	?	-1%	40*	25%	86*
COc1ccc(NC(=O)c2onc(C)c2Cl)cc1OC	-6%	-5%	.	51*	16%	49*
O=c1c2ccccc2nc(/C=C/c2cccc(Br)c2)n1CCCO	?	?	?	0	-27%	-14
O=C(CCc1nc(-c2ccccc2)no1)Nc1cc(C(F)(F)F)ccc1Cl	-21%	-19%	-22%	11	-27%	6
CCOC(=O)N/N=C\c1cccc(OC)c1	7%	13%[46.1 µM]	-10%	42*	31%	72*
Cc1ccc(NC(=O)CCCc2nnc3n(C)c(=O)c4sccc4n23)cc1F	.	18%[46.1 µM]	?	.	1.3µM*	.
CC(C)[C@H](NC(=O)c1ccccc1)C(=O)Nc1ccc2c(c1)OCO2	-13%	.	.	.	46%	.
CCCn1c(N)c(C(=O)CSc2nc3ccccc3s2)c(=O)[nH]c1=O	?	?	?	15	?	61*
Cc1nnc(NC(=O)C2CCN(C(=O)c3ccco3)CC2)s1	0%	-1%[46.1 µM]	1%[46.1 µM]	-2	18%	-11
CCCCN(CC)CCCNC(=O)Cn1ncc2c3ccccc3n(Cc3ccc(F)cc3)c2c1=O	.	6%[46.1 µM]	-14%[46.1 µM]	.	2%	.
NC(=O)c1cc(S(=O)(=O)Nc2cccc(F)c2)co1	11%	.	.	-2	-10%	-9
Cc1cc(C)n(CC(O)COc2ccc(F)cc2)n1 (stereo not given)	19%	.	.	-4	5%	-13
O=C(CSCc1ccccc1)N1CCN(c2ccccc2)CC1	-2%	?	16%	47*	50%	+
CC(=O)Nc1cccc(OCC(=O)Nc2ccc(F)cc2)c1	2%	8%	6%	15*	40%	-32
O=C(Nc1ccc(-c2cn3c(n2)SCC3)cc1)c1ccc2c(c1)OCO2	?	?	-26%	29	21%	53
Nc1cc(N)cc(-c2nc3ccccc3o2)c1	-11%	.	.	.	5%	.
SMILES	HCV inh	MARV entry inh	Lassa entry inh	Cycloheximide cs	FMDV antiviral	Shiga inhibitor
S=C(NCCc1ccccn1)Nc1ccc(Cl)cc1Cl	-5%	10%[46.1 µM]	-1%	14*	60%	42
O=C(NCCc1ccccc1)Nc1nnc([C@H]2C[C@H](O)[C@@H](CO)O2)s1	.	.	.	.	-3%	.
COc1ccc(C(=O)Nc2nc(C)c(C(=O)N(C)C)s2)cc1OC	-10%	24%	-13%	30*	49%	16
O=[N+]([O-])c1ccc(N2CCCCCC2)c(S(=O)(=O)N2CCCCC2)c1	?	-30%	-24%	-2	-2%	36
CCN(CC)S(=O)(=O)c1ccc(NC(=O)c2ccc(NS(C)(=O)=O)cc2)cc1	?	8%	-23%	-2	-18%	-6
CC1CCc2nc(NC(=O)C3CC3)sc2C1 (stereo not given)	8%	?	7%	51*	8%	82*
COc1ccc(/C=C/C(=O)Nc2cc(C)on2)cc1	-2%	21%	?	42*	15%	107*
COC(=O)c1c(C)[nH]c(C=Nc2ccc(OC)cc2)c1C	23%	?	-2%[46.1 µM]	-3	7%	-4
O=C(O)CCCC(=O)Nc1ccc(OCc2nc3ccccc3s2)cc1	-1%	?	?	50*	21%	98*

High-throughput results (PubChem)
